# Laboratory results from PubChem BioAssay (NCI).
# Compounds without any hit were thinned out: in the full panel of roughly 83,000, 20% have a hit.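 Activity criterion: percent growth below 10, measured after cells in 96-well plates were exposed to a single compound concentration for 48 hours.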 Values without a mark were called inactive. Calls of active or inactive are those of the source.
# Tests used:
# Assay in all cases: NCI-60 one-dose screen, 48 h (100 = growth as untreated, 0 = no growth, -100 = all killed)
# Conditions in all cases: 10 µM unless noted
# [1] = system: NCI-H23 lung
# [2] = system: NCI-H226 lung
# [3] = system: NCI-H322M lung
# [4] = system: HOP-62 NSCLC
# [5] = system: NCI-H460 lung
# [6] = system: HOP-92 NSCLC
# [7] = system: NCI-H522 lung
# [8] = system: A549/ATCC NSCLC
# [9] = system: 786-0 renal
# [10] = system: COLO 205 colon
# [11] = system: DU-145 prostate
# [12] = system: K-562 leukemia
# [13] = system: MALME-3M melanoma
# [14] = system: MDA-MB-231 breast
# [15] = system: RXF 393 renal
# [16] = system: SF-268 CNS
# [17] = system: SF-295 CNS
# [18] = system: SF-539 CNS
# [19] = system: UACC-257 melanoma
# [20] = system: M14 melanoma
SMILES,growth [1] [%],growth [2],growth [3] [%],growth [4],growth [5],growth [6],growth [7],growth [8],growth [9],growth [10],growth [11],growth [12],growth [13],growth [14] [%],growth [15],growth [16],growth [17],growth [18],growth [19],growth [20]
Cn1c(=O)c2c(nc3n(-c4ccc(Cl)cc4Cl)c(Sc4nc(-c5ccccc5)c(C#N)c(=O)[nH]4)cn23)n(C)c1=O,65,56.4%,26.4,54.8%,13.9%,34.4%,59.6%,20.9%,15.1%,71.8%,50.5%,84%,45.2%,27.7,59.1%,61.9%,44.4%,30.6%,99.9%,84%
COc1ccc2nc(NC(=O)CSc3nnc4n3S(=O)(=O)c3ccccc3N4c3ccccc3)sc2c1,87.4,101%,91.2,94.7%,104%,46.6%,64.5%,44.8%,101%,96.1%,99.3%,113%,89.7%,77.7,23%,71.9%,73.2%,94.3%,103%,100%
NNCCc1ccc(NC(=O)CCCc2ccc(/C=C/C(=O)NO)cc2)cc1,64.9,36%,64,32.8%,62.8%,28.8%,16.6%,76.4%,71.3%,71.2%,72.6%,7.74% (active),39.4%,42.3,63.6%,45.3%,77.7%,53.3%,51.7%,61.1%
COc1cc(/C=C/C(=O)c2ccc(O)c(CN3CCN(c4cc5c(cc4F)c(=O)c(C(=O)O)cn5C4CC4)CC3)c2)cc(OC)c1OC,42.8,76.9%,30,72.3%,34.8%,81.2%,27.6%,43.1%,49.8%,106%,24.6%,10.6%,74.3%,76.7,28.1%,54.9%,86.5%,49.6%,64.5%,48.8%
COc1ccc(-c2nc3ccc(-c4nc5ccc(N6CCN(c7ccc(F)cc7)CC6)cc5[nH]4)cc3[nH]2)cc1OC,60.7,66.6%,88.5,75.6%,71.1%,63.6%,45.3%,77.3%,79.5%,30.4%,80.3%,17.7%,43.9%,107,68.6%,82.6%,76%,68.2%,104%,61.8%
Nc1n[nH]c2cc(F)c([C@@H]3Nc4ccc5[nH]ncc5c4[C@H]4C5CCC(C5)[C@@H]34)cc12 (stereo not given in full),26.4,15%,54.7,26.1%,-11.2% (active),45.7%,-19% (active),8.81% (active),25.4%,-26.9% (active),-7.54% (active),11.5%,73%,35.8,54.2%,9.83% (active),6.25% (active),-31% (active),53.1%,-1.74% (active)
COc1cccc(/C=N/NC(=O)c2ccccc2Nc2ccnc(C(F)(F)F)c2)c1O,30.8,-20.2% (active),17.4,-6.28% (active),-6.96% (active),29.4%,18.6%,14.3%,-2.01% (active),2.9% (active),22.8%,33.7%,1.24% (active),42.6,21%,18.9%,18.6%,0.849% (active),8.18% (active),-30.1% (active)
Cc1nn(-c2cc(=O)[nH]c3ccc(Cl)cc23)c(N)c1C#N,93.8,81.3%,98.2,94.9%,101%,104%,93.3%,108%,106%,119%,114%,113%,105%,96.9,113%,102%,100%,99.9%,107%,110%
COc1cc(/C=C/c2cc(/C=C/c3ccc(O)c(OC)c3)n(-c3c(Cl)cccc3Cl)c(=O)n2)ccc1O,29,48.8%,72.7,50.6%,70.8%,78.7%,9.89% (active),44.1%,29.7%,71.8%,28.7%,9.21% (active),58.8%,29,-11.8% (active),19.9%,75.4%,3.35% (active),41.1%,7.71% (active)
O=C1c2ccccc2C(=O)c2c1ccc1[nH]c(-c3cccs3)nc21,84.5,91.9%,60.9,102%,73.7%,80.8%,78.9%,66.7%,99.9%,103%,88.9%,80.7%,81.9%,70.9,81%,87.6%,120%,77.5%,87.5%,106%
C=CC(=O)Nc1cccc(Nc2nc(SC)nc(-c3cccc([N+](=O)[O-])c3)c2C#N)c1,44.8,47.2%,74,53.4%,40.4%,-19.6% (active),38.7%,7.62% (active),63.8%,20.3%,30%,46.5%,14.9%,52.2,18.5%,74.8%,49.7%,76.6%,49%,45%
Cc1ccc(NC(=O)/C=C/c2ccccc2)c(C(N)=O)c1,58.6,68.2%,63.1,88.2%,10.5%,62.9%,-8.74% (active),25.7%,60.7%,-21.2% (active),-8.15% (active),13.1%,96.6%,52.5,-9.67% (active),43.3%,15.2%,0.356% (active),63.2%,27%
CSc1nc(NCCO)c(C#N)c(-c2cccc([N+](=O)[O-])c2)n1,99.5,93.1%,102,91.6%,101%,79.4%,92.3%,105%,100%,116%,108%,90.8%,111%,86.5,104%,95.6%,98.3%,96.7%,115%,104%
O=C1CSC(=S)N1CCc1ccc(O)cc1,95,108%,98.1,85.2%,99%,66.9%,46.8%,96.7%,40%,106%,33.5%,58.2%,85.3%,91.3,95.9%,86.2%,97.5%,85.2%,92%,87.9%
O=C(COc1ccc(/C=C2\COc3ccccc3C2=O)cc1)Nc1nccs1,79,99%,104,94.6%,102%,64.9%,56.5%,98.3%,89.3%,127%,107%,-8.33% (active),88.5%,95.9,96.4%,92.8%,112%,85.9%,98.5%,93.2%
